Experimental data published in the supplement of paper PMC10849652.
Of roughly 8,800 targets only a part is listed; those with a hit were picked by preference. About 0.5% of all pairs of compound and target were hits. Unmarked numbers belong to inactive results.

Assays:
Assay in all cases: log2 fold change, soluble protein after heating vs DMSO (PISA); higher = thermal stabilisation; K562 lysate, 10 uM; active = over 0.2 and 3.5 SD of the protein, either way, in both replicates (recomputed)
lapatinib = compound: CS(=O)(=O)CCNCc1ccc(-c2ccc3ncnc(Nc4ccc(OCc5cccc(F)c5)c(Cl)c4)c3c2)o1 [lapatinib]
Outline: (§1)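 Following dounce homogenisation of K562 pellets in PBS pH 7.4 with 1 mM MgCl2, crude extract at 1 mg/mL protein was incubated for 30 min with 10 μM compound. Aliquots were then heated for 3 min over 48°C-58°C and pooled, NP-40 was added to 0.5% at 4°C, and soluble protein was recovered as the supernatant at 21,000xg for 90 min. Channel-sum-equalised TMTpro 16plex LC-MS/MS quantified this protein. Each value, from duplicates, is a log-two fold change in thermal stability relative to solvent controls.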

pictilisib = compound: CS(=O)(=O)N1CCN(Cc2cc3nc(-c4cccc5[nH]ncc45)nc(N4CCOCC4)c3s2)CC1 [pictilisib]
Outline: as §1

crizotinib = compound: C[C@@H](Oc1cc(-c2cnn(C3CCNCC3)c2)cnc1N)c1c(Cl)ccc(F)c1Cl [crizotinib]
Outline: as §1

[1] = compound: C[C@H](C1=CC=C(C=C1)C(=O)NC2=C3C=CNC3=NC=C2)N
Outline: as §1

duvelisib = compound: C[C@H](Nc1ncnc2nc[nH]c12)c1cc2cccc(Cl)c2c(=O)n1-c1ccccc1 [duvelisib]
Outline: as §1

gandotinib = compound: Cc1cc(Nc2cc(CN3CCOCC3)c3nc(C)c(Cc4ccc(Cl)cc4F)n3n2)n[nH]1 [gandotinib]
Outline: as §1

tozasertib = compound: Cc1cc(Nc2cc(N3CCN(C)CC3)nc(Sc3ccc(NC(=O)C4CC4)cc3)n2)n[nH]1 [tozasertib]
Outline: as §1

doramapimod = compound: Cc1ccc(-n2nc(C(C)(C)C)cc2NC(=O)Nc2ccc(OCCN3CCOCC3)c3ccccc23)cc1 [doramapimod]
Outline: as §1

bafetinib = compound: Cc1ccc(NC(=O)c2ccc(CN3CC[C@H](N(C)C)C3)c(C(F)(F)F)c2)cc1Nc1nccc(-c2cncnc2)n1 [bafetinib]
Outline: as §1

[2] = compound: Cc1cccc(CC(=O)N2CCc3c2ccc(-c2cn(C)c4ncnc(N)c24)c3F)n1
Outline: as §1

nilotinib = compound: Cc1cn(-c2cc(NC(=O)c3ccc(C)c(Nc4nccc(-c5cccnc5)n4)c3)cc(C(F)(F)F)c2)cn1 [nilotinib]
Outline: as §1

[3] = compound: Cc1nc(Nc2n[nH]c3c2CN(C(=O)N[C@H](CN(C)C)c2ccccc2)C3(C)C)c2sccc2n1
Outline: as §1

dasatinib = compound: Cc1nc(Nc2ncc(C(=O)Nc3c(C)cccc3Cl)s2)cc(N2CCN(CCO)CC2)n1 [dasatinib]
Outline: as §1

[4] = compound: Cc1ncc(-c2ccnc(Nc3ccc(S(C)(=O)=O)cc3)n2)n1C(C)C
Outline: as §1

[5] = compound: Cn1cc(-c2ccc3c(c2)CCN3C(=O)Cc2cccc(C(F)(F)F)c2)c2c(N)ncnc21
Outline: as §1

quisinostat = compound: Cn1cc(CNCC2CCN(c3ncc(C(=O)NO)cn3)CC2)c2ccccc21 [quisinostat]
Outline: as §1

tipifarnib = compound: Cn1cncc1[C@@](N)(c1ccc(Cl)cc1)c1ccc2c(c1)c(-c1cccc(Cl)c1)cc(=O)n2C [tipifarnib]
Outline: as §1

[6] = compound: NC(=O)Nc1cc(-c2cccc(F)c2)sc1C(=O)N[C@H]1CCCNC1
Outline: as §1

[7] = compound: NC(=O)c1cnc(N[C@@H]2CCCC[C@@H]2N)nc1Nc1cccc(-n2nccn2)c1
Outline: as §1

[8] = compound: NC1(c2ccc(-c3nc4ccn5c(=O)[nH]nc5c4cc3-c3ccccc3)cc2)CCC1
Outline: as §1

UniProt Q8IWV7, sequence (Q8IWV7 whole entry, looked up): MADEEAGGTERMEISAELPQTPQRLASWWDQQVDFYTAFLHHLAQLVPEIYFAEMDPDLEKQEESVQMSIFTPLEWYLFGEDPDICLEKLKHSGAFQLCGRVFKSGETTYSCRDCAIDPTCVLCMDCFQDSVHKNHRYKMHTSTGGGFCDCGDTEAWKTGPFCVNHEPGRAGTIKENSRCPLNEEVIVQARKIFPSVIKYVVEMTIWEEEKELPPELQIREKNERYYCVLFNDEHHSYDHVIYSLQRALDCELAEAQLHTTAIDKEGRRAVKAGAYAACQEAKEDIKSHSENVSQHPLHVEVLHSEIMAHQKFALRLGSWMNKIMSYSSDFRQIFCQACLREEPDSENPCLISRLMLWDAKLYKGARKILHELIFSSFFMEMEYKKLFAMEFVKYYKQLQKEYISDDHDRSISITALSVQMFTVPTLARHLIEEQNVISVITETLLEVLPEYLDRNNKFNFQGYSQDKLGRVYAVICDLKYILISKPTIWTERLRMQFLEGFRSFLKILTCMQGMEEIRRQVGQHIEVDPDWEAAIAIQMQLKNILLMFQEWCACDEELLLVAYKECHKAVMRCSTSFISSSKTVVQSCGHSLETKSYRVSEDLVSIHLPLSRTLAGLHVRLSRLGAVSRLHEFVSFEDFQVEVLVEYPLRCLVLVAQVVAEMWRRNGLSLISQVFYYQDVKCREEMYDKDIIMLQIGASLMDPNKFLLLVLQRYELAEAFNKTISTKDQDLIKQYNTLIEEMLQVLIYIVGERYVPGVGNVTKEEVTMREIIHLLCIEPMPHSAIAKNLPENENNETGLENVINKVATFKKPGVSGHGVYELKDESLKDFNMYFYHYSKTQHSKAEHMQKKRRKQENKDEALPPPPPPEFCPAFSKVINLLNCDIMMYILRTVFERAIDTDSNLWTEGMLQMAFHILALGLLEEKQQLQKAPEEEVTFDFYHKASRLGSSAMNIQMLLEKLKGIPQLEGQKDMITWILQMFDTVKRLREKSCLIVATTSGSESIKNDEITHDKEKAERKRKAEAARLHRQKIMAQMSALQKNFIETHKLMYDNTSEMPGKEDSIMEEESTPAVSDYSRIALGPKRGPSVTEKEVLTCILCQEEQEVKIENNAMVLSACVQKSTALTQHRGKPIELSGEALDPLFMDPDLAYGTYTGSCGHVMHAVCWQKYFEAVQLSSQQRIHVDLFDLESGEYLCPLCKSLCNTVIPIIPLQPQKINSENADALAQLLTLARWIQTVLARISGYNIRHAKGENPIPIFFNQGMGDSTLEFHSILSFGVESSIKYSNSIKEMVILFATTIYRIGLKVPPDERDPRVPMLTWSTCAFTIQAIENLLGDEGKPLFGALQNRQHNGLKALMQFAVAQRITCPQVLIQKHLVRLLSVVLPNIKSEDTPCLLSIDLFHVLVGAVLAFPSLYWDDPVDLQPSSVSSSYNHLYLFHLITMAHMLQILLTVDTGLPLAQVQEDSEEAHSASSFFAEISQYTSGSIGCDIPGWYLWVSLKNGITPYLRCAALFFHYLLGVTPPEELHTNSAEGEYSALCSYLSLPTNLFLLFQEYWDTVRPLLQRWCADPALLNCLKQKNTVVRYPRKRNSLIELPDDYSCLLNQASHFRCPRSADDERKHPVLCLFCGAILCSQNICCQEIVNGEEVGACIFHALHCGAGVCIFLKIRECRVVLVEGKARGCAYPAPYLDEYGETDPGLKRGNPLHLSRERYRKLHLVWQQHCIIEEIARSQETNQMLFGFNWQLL
UniProt P67936, sequence (P67936 whole entry, looked up): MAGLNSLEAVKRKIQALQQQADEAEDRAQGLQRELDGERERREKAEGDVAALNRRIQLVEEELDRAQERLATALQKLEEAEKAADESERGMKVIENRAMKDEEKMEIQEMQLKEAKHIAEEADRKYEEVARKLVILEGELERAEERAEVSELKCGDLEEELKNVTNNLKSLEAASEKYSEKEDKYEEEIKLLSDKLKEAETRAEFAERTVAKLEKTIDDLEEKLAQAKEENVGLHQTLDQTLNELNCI
UniProt Q9UNY4, sequence (Q9UNY4 whole entry, looked up): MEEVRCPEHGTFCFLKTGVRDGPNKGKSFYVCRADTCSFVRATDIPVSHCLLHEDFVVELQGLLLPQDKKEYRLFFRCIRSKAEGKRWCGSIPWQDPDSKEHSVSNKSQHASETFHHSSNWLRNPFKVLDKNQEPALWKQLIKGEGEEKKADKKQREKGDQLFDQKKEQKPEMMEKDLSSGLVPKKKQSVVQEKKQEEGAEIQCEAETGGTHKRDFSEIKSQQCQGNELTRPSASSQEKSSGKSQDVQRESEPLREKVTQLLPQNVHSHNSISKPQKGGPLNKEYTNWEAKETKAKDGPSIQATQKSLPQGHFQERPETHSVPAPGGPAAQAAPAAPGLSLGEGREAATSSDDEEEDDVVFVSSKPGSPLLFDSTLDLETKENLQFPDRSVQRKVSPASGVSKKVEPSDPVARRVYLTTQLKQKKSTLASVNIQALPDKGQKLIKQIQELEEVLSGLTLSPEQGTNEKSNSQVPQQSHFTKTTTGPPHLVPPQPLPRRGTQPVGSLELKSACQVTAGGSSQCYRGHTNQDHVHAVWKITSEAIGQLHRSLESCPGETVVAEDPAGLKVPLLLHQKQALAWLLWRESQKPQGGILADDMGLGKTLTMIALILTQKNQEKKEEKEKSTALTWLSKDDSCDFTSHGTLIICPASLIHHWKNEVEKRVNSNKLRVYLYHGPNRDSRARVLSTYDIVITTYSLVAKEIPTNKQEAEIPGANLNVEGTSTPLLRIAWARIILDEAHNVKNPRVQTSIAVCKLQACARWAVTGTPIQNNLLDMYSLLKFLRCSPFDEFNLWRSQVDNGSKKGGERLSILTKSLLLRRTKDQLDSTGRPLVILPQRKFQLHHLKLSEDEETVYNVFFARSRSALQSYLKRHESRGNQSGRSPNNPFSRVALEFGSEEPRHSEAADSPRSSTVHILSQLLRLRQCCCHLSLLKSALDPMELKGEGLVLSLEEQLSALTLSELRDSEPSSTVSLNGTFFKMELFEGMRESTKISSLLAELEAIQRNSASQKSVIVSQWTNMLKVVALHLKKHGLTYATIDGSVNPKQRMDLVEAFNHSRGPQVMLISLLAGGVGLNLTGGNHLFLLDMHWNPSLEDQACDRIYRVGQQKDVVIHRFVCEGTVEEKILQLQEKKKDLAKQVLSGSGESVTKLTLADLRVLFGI
UniProt P42166, sequence (P42166 whole entry, looked up): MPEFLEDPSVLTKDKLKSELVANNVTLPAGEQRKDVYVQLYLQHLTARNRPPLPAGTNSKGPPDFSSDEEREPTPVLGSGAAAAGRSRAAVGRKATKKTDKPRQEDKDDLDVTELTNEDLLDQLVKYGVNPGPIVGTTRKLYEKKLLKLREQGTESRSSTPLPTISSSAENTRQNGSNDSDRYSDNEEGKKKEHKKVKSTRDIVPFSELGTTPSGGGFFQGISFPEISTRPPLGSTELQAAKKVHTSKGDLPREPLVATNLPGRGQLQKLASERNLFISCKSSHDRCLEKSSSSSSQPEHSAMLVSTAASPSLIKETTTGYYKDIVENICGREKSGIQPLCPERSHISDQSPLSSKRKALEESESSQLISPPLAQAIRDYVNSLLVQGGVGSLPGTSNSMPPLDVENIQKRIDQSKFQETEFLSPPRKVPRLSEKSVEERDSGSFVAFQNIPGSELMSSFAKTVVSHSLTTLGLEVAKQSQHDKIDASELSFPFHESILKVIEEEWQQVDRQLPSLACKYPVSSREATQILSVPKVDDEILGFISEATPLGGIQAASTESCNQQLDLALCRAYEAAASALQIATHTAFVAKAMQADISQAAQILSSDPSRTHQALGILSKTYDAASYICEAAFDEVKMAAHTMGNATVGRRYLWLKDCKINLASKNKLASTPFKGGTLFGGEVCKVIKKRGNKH
UniProt O43156, sequence (O43156 whole entry, looked up): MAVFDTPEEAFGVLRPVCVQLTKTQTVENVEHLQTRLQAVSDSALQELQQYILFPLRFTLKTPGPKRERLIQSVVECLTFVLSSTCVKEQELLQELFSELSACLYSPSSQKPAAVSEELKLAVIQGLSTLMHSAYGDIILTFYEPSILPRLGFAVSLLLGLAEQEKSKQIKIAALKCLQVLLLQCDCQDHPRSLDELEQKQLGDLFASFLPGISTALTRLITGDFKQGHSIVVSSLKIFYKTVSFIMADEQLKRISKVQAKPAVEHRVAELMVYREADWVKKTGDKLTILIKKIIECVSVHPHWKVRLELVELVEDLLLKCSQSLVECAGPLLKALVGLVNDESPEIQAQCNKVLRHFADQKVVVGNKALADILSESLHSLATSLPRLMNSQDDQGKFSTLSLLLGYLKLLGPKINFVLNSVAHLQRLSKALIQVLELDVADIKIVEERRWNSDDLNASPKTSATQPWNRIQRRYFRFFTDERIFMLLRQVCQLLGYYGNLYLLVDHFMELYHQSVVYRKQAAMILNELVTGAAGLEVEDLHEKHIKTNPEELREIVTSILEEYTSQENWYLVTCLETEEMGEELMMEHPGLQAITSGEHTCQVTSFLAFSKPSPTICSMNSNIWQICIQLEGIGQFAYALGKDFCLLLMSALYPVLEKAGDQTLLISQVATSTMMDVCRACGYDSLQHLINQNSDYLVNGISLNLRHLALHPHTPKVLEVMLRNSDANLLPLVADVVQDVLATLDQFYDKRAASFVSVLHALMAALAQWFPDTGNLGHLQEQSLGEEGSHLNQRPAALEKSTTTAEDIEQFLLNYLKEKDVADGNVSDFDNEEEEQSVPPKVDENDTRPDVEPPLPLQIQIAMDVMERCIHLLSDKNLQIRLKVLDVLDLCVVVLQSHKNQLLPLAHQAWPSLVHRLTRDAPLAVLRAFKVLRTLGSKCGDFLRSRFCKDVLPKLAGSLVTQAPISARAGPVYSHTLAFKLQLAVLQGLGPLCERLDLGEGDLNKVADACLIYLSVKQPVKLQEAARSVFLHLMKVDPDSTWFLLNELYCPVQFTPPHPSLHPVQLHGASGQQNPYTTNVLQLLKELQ
UniProt O75865, sequence (O75865 whole entry, looked up): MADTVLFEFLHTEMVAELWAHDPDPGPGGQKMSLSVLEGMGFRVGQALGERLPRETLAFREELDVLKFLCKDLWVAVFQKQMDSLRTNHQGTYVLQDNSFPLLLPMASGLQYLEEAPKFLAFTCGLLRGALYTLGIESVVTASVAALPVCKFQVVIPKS

Target	log2 fold change (lapatinib)	log2 fold change (pictilisib)	log2 fold change (crizotinib)	log2 fold change [1]	log2 fold change (duvelisib)	log2 fold change (gandotinib)	log2 fold change (tozasertib)	log2 fold change (doramapimod)	log2 fold change (bafetinib)	log2 fold change [2]	log2 fold change (nilotinib)	log2 fold change [3]	log2 fold change (dasatinib)	log2 fold change [4]	log2 fold change [5]	log2 fold change (quisinostat)	log2 fold change (tipifarnib)	log2 fold change [6]	log2 fold change [7]	log2 fold change [8]
TRIM23 (UniProt P36406)	-0.063	-0.12	-0.003	-0.235	0.134	0.372 (active)	0.026	0.01	-0.088	0.297	0.107	-0.004	-0.005	-0.046	0.136	-0.044	0.023	0.005	0.072	0.037
TPM4 (UniProt P67936)	-0.002	-0.043	0.003	-0.001	-0.021	0.039	-0.098	-0.029	-0.055	-0.018	0.028	-0.068	0.058	-0.028	-0.01	0	-0.004	-0.054	0.007	-0.029
TRAPPC6A isoform 2 (UniProt O75865)	0.02	0.015	0.001	-0.146	-0.006	0.14	-0.039	-0.01	0.017	0.05	0.015	-0.09	-0.026	0.02	-0.058	0.006	0.048	-0.048	-0.008	0.076
TSPAN13 (UniProt O95857)	0.017	0.015	0.011	-0.387 (active)	-0.241	0.32	-0.207	0.119	0.038	0.055	-0.067	0.02	-0.054	0.121	-0.35	0.034	-0.032	-0.126	0.035	0.132
TMPO (UniProt P42166)	0.018	-0.012	0.016	-0.179	0.023	-0.048	0.016	-0.017	-0.021	0.034	0.05	-0.178	-0.069	-0.036	0.029	-0.041	-0.018	0.035	0.031	-0.006
TMPO (UniProt P42167)	0.053	0.029	0.059	0.047	-0.039	-0.033	0.035	-0.037	0.005	-0.04	-0.033	-0.003	0.008	-0.042	-0.016	0.061	-0.034	0.009	-0.011	0.007
UBR1 (UniProt Q8IWV7)	-0.018	-0.035	-0.082	-0.046	0.01	-0.081	0	0.039	-0.065	0.032	-0.022	0.01	-0.012	0.013	0.046	-0.093	0.007	0.021	-0.006	-0.021
TDRKH (UniProt Q9Y2W6)	-0.069	-0.036	-0.083	-0.061	-0.028	0.062	0.081	-0.043	0.02	0.074	-0.01	-0.077	-0.059	0.018	0.028	-0.087	-0.048	0.041	0.003	0.067
TIMM44 (UniProt O43615)	0.04	0.022	0.055	0.009	-0.003	0.136	0.019	0.058	-0.067	0.065	0.082	-0.011	-0.087	0.023	-0.028	0.003	-0.108	-0.058	0	-0.031
TOPBP1 (UniProt Q92547)	0.095	-0.037	0.023	0.206	-0.03	-0.048	-0.066	0.056	-0.076	-0.017	0.013	-0.056	0.003	0.006	0.02	-0.018	0.049	-0.002	0.039	-0.007
TTI1 (UniProt O43156)	-0.011	-0.044	-0.11	-0.075	-0.005	-0.113	0.028	0.045	-0.016	0.056	-0.007	0.004	0.005	0.001	0.016	-0.047	-0.015	-0.003	0.01	-0.001
TCAF2 (UniProt A6NFQ2)	0.024	-0.017	-0.108	-0.02	0.004	-0.098	0.008	-0.03	-0.048	0.041	0.051	0.004	0.001	0.05	0.042	-0.061	-0.037	0.047	0.041	-0.011
TMEM199 (UniProt Q8N511)	-0.034	-0.035	0.062	-0.053	0.051	0.016	0.074	-0.068	-0.016	0.099	0.005	0.005	-0.011	0.001	0.046	0.031	0.026	0	0.005	0.068
TTF2 (UniProt Q9UNY4)	0.028	-0.048	-0.104	-0.052	0	0	0.019	0.053	-0.02	0.102	-0.008	-0.062	-0.012	-0.023	0.018	-0.042	0.004	0.02	0.019	-0.067
TNKS (UniProt O95271)	-0.085	–	-0.031	-0.302 (active)	-0.027	0.038	0.073	-0.013	–	0.107	-0.053	-0.016	0.081	0.04	-0.051	-0.021	0.103	0.032	0.088	0.028
